# In the library only some 0.73% were active in any assay of this set; here they are far more common.
# BH1578 lux ind – inducers of Vibrio cholerae quorum light production without autoinducers, primary screen, BH1578 luxS cqsA deficient, single point; 350,000 tested, 0.16% active; V. cholerae BH1578 lux reporter, luminescence, 6 h; activation, % at 18.7 µM; AID 588436, 2011; in the data active means activation mostly above about 9.7%, no sharp cut-off
# DUSP3 inh – VHR1 phosphatase inhibitors, primary screen, biochemical, absorbance, uHTS | Dual specificity protein phosphatase 3 (Homo sapiens), P51452 | recombinant VHR phosphatase, pNPP absorbance | inhibition, % at 13.3 µM | 290,000 tested, 0.52% active; in the data active means inhibition above about 50%
# Mtb BioA inh – M. tuberculosis BioA enzyme inhibitors, primary screen, biochemical, plate reader, single point, HTS. 7,8-diaminopelargonic acid synthase BioA (Mycobacterium tuberculosis). AID 602481, 2012. 360,000 tested, 0.096% active. purified M. tuberculosis BioA enzyme. inhibition, % at 9.99 µM; in the data active means inhibition above about 40%
# TcdB GH inh – TcdB glycohydrolase inhibitors, primary screen, biochemical, single point, plate reader; AID 652162, 2013; TcdB glycohydrolase enzymatic assay; 350,000 tested, 0.24% active; inhibition, % at 9.99 µM; Toxin B (Clostridioides difficile), P18177; in the data active means inhibition above about 10%
# Yp Topo-I inh – Yersinia pestis topoisomerase I inhibitors, primary screen, biochemical, cleavage product accumulation, plate reader, single point; 360,000 tested, 0.064% active; Y. pestis Topo-I cleavage product accumulation; activity, % at 10 µM; in the data active means activity above about 50%, passing the limit was not always enough
# * = called active by the depositor; i = inactive; . = no result shown; + = active, no number.
SMILES,BH1578 lux ind,DUSP3 inh,Mtb BioA inh,TcdB GH inh,Yp Topo-I inh
CC(C)C(NC(=O)/C=C/c1ccc(F)cc1)C(C)C,+,17.8,-0.9,.,-0.2
COc1ccc(NC(=O)c2cc(C)nc3ccccc23)c(OC)c1,-3.6,40.5,.,12.0*,-11.4
C[C@@H]1CN([C@@H](C)CO)C(=O)c2cc(C#Cc3ccccc3F)cnc2O[C@H]1CN(C)C(=O)Cc1ccccc1,.,.,0.5,0.5,.
O=C1N=C2SCCN2/C1=C\c1ccc(Cl)cc1,i,55.7*,4.8,.,2.8
C/C(CCc1ccccc1)=N\NC(=O)C1C2CCCCC21 (stereo not drawn),i,-10.8,.,10.8*,-1.3
CC1CN(C(=O)COC(=O)c2ccc(F)cc2Cl)CC(C)O1 (stereo not drawn),-1.2,50.4*,-2.1,1.1,-5.7
O=C(N/N=C/c1ccc(O)cc1)c1cc(-c2ccccc2)nc2ccccc12,0.0,-8.2,-0.9,2.2,-6.1
COC(=O)Cc1nnc(NC(=O)C(C)C)s1,i,6.4,-1.1,0.9,0.6
CO[C@@H]1CN(C)C(=O)c2ccc(NC(=O)c3ccc4c(c3)OCO4)cc2OC[C@@H](C)N(CC2CC2)C[C@@H]1C,.,.,2.7,1.1,.
CCc1ccc(-c2cc(C(=O)N/N=C/c3ccccn3)[nH]n2)cc1,-0.6,-4.3,.,1.0,16.9
Cc1ccc(NC(=O)CC2(CC(=O)O)CCCC2)cc1,-0.4,56.9*,-1.9,1.0,2.8
C[C@H](CO)N1C[C@H](C)[C@@H](CN(C)C(=O)Nc2ccc3c(c2)OCO3)Oc2ccc(NC(=O)CCCN(C)C)cc2C1=O,.,.,.,1.4,.
CC(=NO)C1CCC2C3CCC4=CC(=NO)CCC4(C)C3C(=O)CC12C (stereo not drawn),i,.,0.0,1.2,9.4
CCCNC(=O)N1C[C@H](C)[C@@H](OC)CN(C)C(=O)c2ccc(NC(C)=O)cc2OC[C@@H]1C,.,.,.,0.7,.
O=C(NCC(c1ccco1)N1CCCC1)c1ccc(Cl)cc1 (stereo not drawn),i,6.3,-1.1,.,4.9
NC(=O)c1ccc(NC(=O)CSc2nnc(C3CC3)n2C2CC2)cc1,i,.,2.1,12.1*,-4.1
CC(C)NC(=O)N1CC[C@@H]2[C@@H](CO)N(C)c3ccc(-c4ccc(F)cc4)cc3[C@@H]21,.,.,.,11.7*,.
O=[N+]([O-])c1ccc(/C=C/c2ccc3ccccc3n2)cc1,1.6,40.8,-0.7,10.4*,0.2
COc1cc(/C(C)=N/NC(=O)CSc2nnc(C)s2)ccc1O,-0.3,12.8,2.4,10.7*,3.3
C/C(CCc1ccccc1)=N\NC(=S)NCCc1ccccc1,i,50.4*,.,1.7,15.2
COc1ccc(C(=O)/C(C#N)=N/Nc2ccc([N+](=O)[O-])cc2)cc1,i,71.0*,.,1.4,1.3
CCN(Cc1ccccc1)S(=O)(=O)c1ccc2c(c1)NC(=O)CS2,-0.3,10.7,1.8,1.9,23.0
Cc1cc(C)c2nc(C)cc(N/N=C/c3ccc(O)cc3)c2c1,1.0,10.7,-1.6,16.4*,-4.9
O=C1CN(C(=O)CSc2nc3cc(Cl)ccc3c(=O)n2Cc2ccccc2)c2ccccc2N1,0.1,16.5,.,1.3,70.8*
CC1=NN(c2ccc(C)c(C)c2)C(=O)C1C(c1cccc(O)c1)C1C(=O)N(c2ccc(C)c(C)c2)N=C1C (stereo not drawn),-0.2,54.4*,-2.0,.,-7.8
SMILES,BH1578 lux ind,DUSP3 inh,Mtb BioA inh,TcdB GH inh,Yp Topo-I inh
C[C@@H]1CN([C@@H](C)CO)C(=O)c2cc(NC(=O)Nc3ccccc3)ccc2O[C@@H](C)CCCCO[C@H]1CN(C)Cc1ccc(C(F)(F)F)cc1,.,.,-1.0,.,.
Cc1ccc(N2CC(C(=O)NC3CCC(C)CC3)CC2=O)cc1 (stereo not drawn),i,14.0,-1.2,0.1,7.8
Cc1ccc(N2CC(C(=O)NC3CC3)CC2=O)cc1 (stereo not drawn),-0.5,52.9*,-0.8,-0.1,-2.0
CC(SCc1ccccc1)C(=O)Nc1ccccc1Br (stereo not drawn),0.7,21.9,-0.5,-0.3,7.8
CC(=O)Nc1ccc(Oc2nc(-c3ccccn3)nc3ccccc23)cc1,-0.4,-18.6,.,28.2*,-1.2
C[C@@H]1CCCCO[C@H](CN(C)C(=O)Nc2ccc(F)cc2)[C@H](C)CN([C@@H](C)CO)C(=O)c2cc(NC(=O)Nc3ccc4c(c3)OCO4)ccc2O1,.,.,0.9,-0.2,.
Cn1c(=O)c(C(=O)c2ccccc2)nc2ccccc21,0.2,51.9*,1.5,.,5.1
Nc1cccc(CCc2ccncc2)c1,-0.6,58.2*,-0.8,-3.2,-5.2
O=C(CCS(=O)(=O)c1ccc(Br)cc1)N1CCN(c2ccc(Cl)cc2)CC1,-0.4,6.2,-8.0,.,2.6
O=S(=O)(Cc1ccccc1)N1CCCCN2[C@@H](CO)[C@@H](c3ccc(-c4ccccc4)cc3)[C@@H]2C1,.,.,-2.3,-4.8,.
COc1ccc(C(=O)Nc2ccc3c(c2)C(=O)N(C)C[C@@H](OC)[C@@H](C)CN(C(C)=O)[C@@H](C)CO3)cc1,.,.,0.2,-2.2,.
CCCCNS(=O)(=O)c1ccc(OCC(=O)OC)cc1,-0.2,-8.0,.,10.4*,-3.1
CCOC(=O)C1=C(C)Nc2sc(C(=O)c3ccc(OC)cc3)c(N)c2C1c1ccc(C(=O)OC)cc1 (stereo not drawn),-0.4,-0.8,-1.8,0.6,2.9
CNC(=O)C[C@@H]1CC[C@H]2[C@@H](COc3ccc(NS(=O)(=O)c4ccccc4C)cc3C(=O)N2C)O1,.,.,0.0,8.0,.
Cc1nc2sc(C(c3ccco3)N3CCN(c4ccccc4F)CC3)c(O)n2n1 (stereo not drawn),i,49.7,0.6,.,4.3
CN1C=CC(=CC=C2C=CC(=O)C=C2)C=C1,-0.5,31.5,-1.0,27.2*,-4.4
COc1cccc(C#Cc2ccc([C@@H]3[C@H](CO)N4C(=O)CN(C(=O)Cc5cccnc5)C[C@@H]34)cc2)c1,.,.,.,-6.0,.
CC(c1ccccc1)n1c(Br)nc2c1c(=O)[nH]c(=O)n2C (stereo not drawn),-1.4,-11.8,-0.7,0.3,3.6
C[C@H](CO)N1C[C@H](C)[C@H](CN(C)CC2CCCC2)OCc2cnnn2CCCC1=O,.,.,-4.5,0.6,.
COc1ccc(S(=O)(=O)N(C)C[C@@H]2Oc3c(NS(=O)(=O)c4cn(C)cn4)cccc3C(=O)N([C@H](C)CO)C[C@@H]2C)cc1,.,.,0.4,1.2,.
CC1(C)C2CCC(C2)C1(C)NC(=O)CNCc1cccs1 (stereo not drawn),i,51.3*,.,-2.2,2.0
Cc1cccc(-c2ccc3c(c2)C2CC3CCN2C)c1 (stereo not drawn),-0.5,.,2.9,2.0,6.1
CC(C)C#Cc1ccc([C@@H]2[C@H](C#N)N(C(=O)C3CC3)[C@H]2CO)cc1,.,.,-0.3,1.3,.
COc1ccccc1C1NC(=O)NC(C)=C1C(=O)OC1CCCCC1 (stereo not drawn),.,-1.0,2.1,10.5*,3.5

# Screens as filed in PubChem.
